From PubChem BioAssay
Most compounds without a hit are left out; they make up all but 3.9% or so of the library.
Cardio protect = myocardial damage modulation in H9c2 cells | AID 588492 | protection from H2O2 cell death, % at 20 µM | H9c2 cardiomyocytes, H2O2 injury protection, ATPLite, 2 h | 360,000 compounds, 0.63% hits;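 active = compounds giving at least 50% protection of heart cells from peroxide-induced death in the single-dose screen, raw or plate-pattern-corrected value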;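 also: 0% = DMSO wells with peroxide and 100% = DMSO wells without peroxide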
NTR1 ag = activates human neurotensin receptor 1 | activation, % at 20 µM | 330,000 compounds, 0.17% hits | P30989 | NTR1-U2OS beta-arrestin-GFP spot imaging, agonist mode;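 active = activation at or above 40% of the spot to cytoplasm intensity ratio, with at least 20 cells analyzed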;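 also: 0% = DMSO without peptide and 100% = 100 nM NTR1 peptide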
UBC9 SUMO inh = blocks human SUMOylation mediated by UBC9; P63279; inhibition, % at 35 µM; 290,000 compounds, 0.36% hits; HTRF SUMOylation assay, SAE1/SAE2 + UBC9, in vitro; in the data active = inhibition above about 50%, passing the limit was not always enough
Target sequence (P63279 whole entry, looked up): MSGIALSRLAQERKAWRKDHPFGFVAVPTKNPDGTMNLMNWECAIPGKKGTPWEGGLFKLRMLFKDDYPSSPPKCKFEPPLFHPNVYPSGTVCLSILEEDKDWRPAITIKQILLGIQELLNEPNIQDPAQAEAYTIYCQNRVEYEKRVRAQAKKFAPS
ALR inh = human ALR oxidase inhibition via reduced H2O2. purified ALR, DTT oxidation, H2O2 HRP-luminol luminescence. inhibition, % (test concentration not listed). 290,000 compounds, 3.8% hits;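 active = mean replicate inhibition above about 79%, with every replicate also reaching it, limit read from the data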
Target sequence (P55789 whole entry, looked up): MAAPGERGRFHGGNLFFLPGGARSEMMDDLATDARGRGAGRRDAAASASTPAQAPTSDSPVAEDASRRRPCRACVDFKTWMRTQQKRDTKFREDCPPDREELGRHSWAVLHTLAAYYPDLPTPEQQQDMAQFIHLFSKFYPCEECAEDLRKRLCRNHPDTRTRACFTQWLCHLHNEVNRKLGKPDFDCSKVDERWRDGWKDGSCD
* marks the source's active call; other numbers are inactive results; nt = no result shown.

SMILES	Cardio protect	NTR1 ag	UBC9 SUMO inh	ALR inh
c1ccc2c(c1)nc(N1CCOCC1)c1nncn12	3	0	18	-3
Cc1cccc(C2NC(=O)c3c(sc(C)c3C)N2)c1O (configuration not stated)	4	1	15	nt
Cc1ccccc1NC(=O)CN1C(=O)S/C(=C\c2ccc(-c3cc(C(=O)O)ccc3C)o2)C1=O	2	0	nt	nt
O=C1C=C(NNC(=O)c2ccccc2Br)CCC1	1	0	10	35
O=C(Nc1nc2c(s1)COc1ccccc1-2)c1cccs1	-23	11	8	96*
CC1=Nc2ccccc2/C1=C/c1c(N)n2c(S(=O)(=O)C(C)C)nsc2nc1=O	-3	0	1	97*
COc1ccc(C2Nc3ccccc3NC3=C2C(=O)CC(C)(C)C3)cc1OC (configuration not stated)	7	1	8	73
O=C(CSc1nc2ccccc2c(=O)[nH]1)Nc1cccc([N+](=O)[O-])c1	53*	3	14	-2
Cn1c(SCC(=O)c2ccc(-c3ccccc3)cc2)nnc1-c1ccco1	-4	0	2	88*
CC(C)(C)c1nc(SCC(=O)Nc2ccc3c(c2)OCCO3)c2ccccc2n1	-5	0	-29	-62
CCOc1ccc(N2C(=O)CNC2=S)cc1	6	0	11	91*
Cc1nc(NC(=O)CSC2=NCCS2)sc1C(=O)N(C)C	-5	0	26	99*
OCC(CO)(CO)N=Cc1cc(Br)ccc1O	58*	1	21	-8
COc1ccc(NC(=O)/C(N=Nc2ccc(Cl)c(S(=O)(=O)Nc3ccc(Cl)cc3)c2)=C(\C)O)cc1	-14	1	nt	-1
CCCc1cc(=O)[nH]c(SCC(=O)c2cc(C)n(C3CC3)c2C)n1	-2	0	28	2
CCOC(=O)C1CCCN(C(=O)c2cc(S(=O)(=O)Nc3ccccc3OC)ccc2C)C1 (configuration not stated)	3	0	-10	-3
O=C(O)C1CCN(C(=O)c2ccccc2N2C(=O)[C@@H]3Cc4c([nH]c5ccccc45)C(c4cccc(Cl)c4)N3C2=O)CC1 (some centres not stated)	2	-1	3	99*
COc1ccc(O)c(CNn2c(-c3ccc(Br)cc3)nc3ccccc3c2=O)c1	50*	4	4	7
CCn1cc(C(=O)OCC(=O)c2ccc(Cl)cc2)c(=O)c2ccc(C)nc21	-8	0	16	-24
O=C(Nc1ccc2nc(N3CCOCC3)sc2c1)c1cc2ccccc2o1	68*	nt	nt	nt
COc1ccc(OC)c(C2C3=C(COC3=O)Nc3cc4c(cc32)OCO4)c1 (configuration not stated)	8	-4	12	99*
O=c1oc2ccccc2c(O)c1/C=C1\C=Nc2ccccc21	-1	0	22	70
O=c1c(-c2ccco2)[n+]([O-])c2ccccc2n1OCc1ccccc1F	7	4	16	97*
N#CC1(NC(=O)CSc2nc3ccccc3s2)CCCCC1	-3	1	nt	98*
CC(=O)Nc1nnc(SCC(=O)NC(C)(C)C)s1	-2	-1	20	-7
SMILES	Cardio protect	NTR1 ag	UBC9 SUMO inh	ALR inh
CCCc1nc(SCC(=O)c2ccc(OC)cc2)c2ccccc2n1	-2	12	-13	90*
CCOc1ccccc1NC(=S)Nc1ccc2cn[nH]c2c1	-10	1	37	nt
COc1nc(-c2ccccc2)c2cc(Br)ccc2n1	-3	0	nt	-22
O=c1[nH]nc(Cc2ccc([N+](=O)[O-])cc2)c2ccccc12	64*	0	4	-11
CCOCCCNC(=S)N(Cc1ccco1)Cc1cc2cc3c(cc2[nH]c1=O)OCCO3	15	1	12	6
CCN(CC)c1ccc(/C=N/NS(=O)(=O)c2ccc(CNC(C)=O)cc2)cc1	-2	0	7	99*
C=C(C)Cn1c(SCC(=O)N/N=C/c2c(O)ccc3ccccc23)nc2ccccc2c1=O	69*	4	-12	-12
COc1ccc(-n2cccc2/C=C2\C(=N)N3N=C(C(C)C)SC3=NC2=O)cc1	-10	2	19	54
COc1cc(CNCc2ccccc2)cc(Cl)c1OC	3	3	-12	-13
CCn1c(N)[n+](CC(=O)Nc2ccc(SC(F)F)cc2)c2ccccc21	-9	9	15	89*
CC(=O)Nc1ccc(Nc2cc(-c3ccccc3)nc3ncnn23)cc1	0	0	10	nt
Oc1ccc(/C=N/NC(=S)NCc2ccco2)cc1	-2	-2	22	99*
CCOc1cc(/C=C(\C#N)C(=O)Nc2cccc(C(=O)O)c2)ccc1OCc1ccc(Br)cc1	-6	3	62*	4
CCN(CC)c1ccc(/C=C2\NC(=O)NC2=O)cc1	-1	-2	-21	99*
C=CCNc1oc(-c2ccc(Cl)cc2)nc1C#N	52*	4	nt	nt
Cc1ccc(N2C(=O)c3ccc(C(=O)O)cc3C2=O)cc1C	2	1	16	95*
c1cc2cn[nH]c2cc1NC1CCCCCC1	-6	3	26	99*
O=C(CN(CC1CCCO1)C(=O)CNS(=O)(=O)c1ccc(Cl)cc1)NCc1ccc(F)cc1 (configuration not stated)	5	-1	-14	nt
c1ccc(-n2nnc(-c3nccs3)n2)cc1	-6	-2	nt	94*
Cc1sc2nc(CSCC(=O)NC3(C#N)CCCCC3)[nH]c(=O)c2c1C	18	0	nt	95*
CC(=O)Nc1ccc(NC(=O)C2C3CCC(C3)C2C(=O)O)cc1 (configuration not stated)	2	-1	2	-10
Cc1sc2nc(COC(=O)c3ccc(O)cc3)[nH]c(=O)c2c1C	27	2	-8	nt
COc1cccc(-c2nc(CS(=O)CC(=O)NCc3ccccc3Cl)c(C)o2)c1 (configuration not stated)	7	0	-14	99*
CC(C)(C)NC(=O)c1cccc(NC(=O)c2ccc(NC(=O)c3ccco3)cc2)c1	74*	1	15	-5
CCC(C)(C)NC(=O)C(c1ccccn1)N(C(=O)c1csnn1)c1ccc(C)cc1 (configuration not stated)	18	1	-17	2
SMILES	Cardio protect	NTR1 ag	UBC9 SUMO inh	ALR inh
COc1ccc(C(=O)COc2ccccc2C(N)=O)cc1	69*	0	20	-10
COC(=O)c1c(C)[nH]c(C(=O)COC(=O)Cc2ccc3c(c2)OCCO3)c1C	9	-2	-9	8
Cc1sc2nc(CSCC(=O)N3CC(C)OC(C)C3)[nH]c(=O)c2c1C (configuration not stated)	30	-1	nt	nt
O=C(CSc1nc(-c2cccs2)cc(C(F)(F)F)n1)NCc1ccco1	5	2	-5	5
O=S(=O)(c1cccc(F)c1)N1CCN(c2nc(-c3cccnc3)nc3ccccc23)CC1	59*	5	nt	-3
CCn1c(CCCNC(=O)c2cccs2)nc2ccccc21	0	1	2	98*
O=C(CCOc1ccccc1)Nc1cccc([N+](=O)[O-])c1	-2	0	-25	3
COc1ccccc1NC(=O)Cc1cccs1	-4	0	18	7
